From PubChem BioAssay (NCATS)
Records with an inconclusive call do not appear. The source made the active and inactive calls. Calls follow the shape of the dose curve; as a rule, active = well fitted cell-killing curve with a large enough effect; inconclusive = small, poorly fitted or top-dose-only effect, or effect the other way; inactive = no such curve, though single readings can be large or run the other way.

assay: Quantitative High-Throughput drug screen in 47 multiple myeloma cell lines against the NCATS MIPE library collection: KMS26_JCRB cell viability assay (AID 1918975); conditions: KMS26 myeloma cells viability, CellTiter-Glo ATP, 48 h; series mostly up to 45.8 µM; also: nearly all actives have a fitted effect of over 45% in size
From the text: PI: Beverly A. Mock Ph.D.
Laboratory of Cancer Biology and Genetics,
Center for Cancer Research, National Cancer Institute,
National Institute of Health, Bethesda, Maryland
Drug resistance and disease progression are common in multiple myeloma (MM) patients, underscoring the need for new therapeutic combinations. […] We hypothesized that effective combinations would reduce MYC expression and enhance p16 activity. […] These preclinical data identify potentially useful drug combinations for evaluation in drug-resistant MM and reveal potential mechanisms of combined drug sensitivity.
Described herein is the primary MIPE qHTS used to cherrypick compounds. Validated compounds were then further tested for potential synergistic activiy.
[1] Peat TJ, Gaikwad SM, Dubois W, Gyabaah-Kessie N, Zhang S, Gorjifard S, Phyo Z, Andres M, Hughitt VK, Simpson RM, Miller MA, Girvin AT, Taylor A, Williams D, D'Antonio N, Zhang Y, Rajagopalan A, Flietner E, Wilson K, Zhang X, Shinn P, Klumpp-Thomas C, McKnight C, Itkin Z, Chen L, Kazandijian D, Zhang J, Michalowski AM, Simmons JK, Keats J, Thomas CJ, Mock BA. Drug combinations identified by high-throughput screening promote cell cycle transition and upregulate Smad pathways in myeloma. Cancer Lett. 2023 Aug 1;568:216284. doi: 10.1016/j.canlet.2023.216284. Epub 2023 Jun 24. PMID: 37356470; PMCID: PMC10408729.
SEQUENCE No. (e.g., 1, 2, 3, etc.); […] (e.g., Cells, Incubation, Reagent, etc.); VALUE and DESCRIPTION.
1; Cells; 5 uL; white, solid bottom 1536-well Greiner assay plate.
2; Compounds; 23 nL; Kalypsis pin tool (Wako USA) equipped with a 1536-well pin head to transfer to the assay plates.
3; Incubation; 48 hours; 37C incubation.
4; Reagent;5uL; CellTiter Glo (Promega).
5; Detector; 425V; Luminescence; Viewlux PerkinElmer.
NOTES (numbers refer to Sequence numbers above)
1. The cell-based screening methods employed in this study were like those previously published. Briefly, the corresponding myeloma cell lines were screened in 1,536-well plates with 500 cells, 5-uL per well for inhibition of cell viability (assessed by measuring ATP levels with CellTiterGlo).
2. NCATS MIPE 4.0 library of approved and investigational drugs were added using the Kalypsis pin tool. Wells treated with DMSO only for 100% viability and media only wells for 0% viability were used as controls.
3. The assay plates were covered and incubated for 48 hours in a 37C, 5% CO2 incubator with controlled humidity.
4. After 48 hours, CellTilter-GloTM luminescent substrate mix (Promega) reagent was added to the assay plate and plates we incubated for 5 min at room temperature.
5. Signal was measured as median relative luminescence units on a ViewLux (PerkinElmer) multiplate reader.
[1] Heske CM, Davis MI, Baumgart JT, Wilson K, Gormally MV, Chen L, Zhang X, Ceribelli M, Duveau DY, Guha R, Ferrer M, Arnaldez FI, Ji J, Tran HL, Zhang Y, Mendoza A, Helman LJ, Thomas CJ. Matrix Screen Identifies Synergistic Combination of PARP Inhibitors and Nicotinamide Phosphoribosyltransferase (NAMPT) Inhibitors in Ewing Sarcoma. Clin Cancer Res. 2017 Dec 1;23(23):7301-7311. doi: 10.1158/1078-0432.CCR-17-1121. Epub 2017 Sep 12. PMID: 28899971; PMCID: PMC6636827.
Potency is read from the fitted curve at half-maximal effect.

SMILES	Potency
CCC(=O)NC[C@H](Cc1ccc(OCCc2nc(-c3ccccc3)oc2C)cc1)NC(C)=CC(=O)c1ccc(C(F)(F)F)cc1	20.9 µM (active)
COC1CCC(N(C(=O)C2CCC(C)CC2)c2cc(C3=CCCCC3)sc2C(=O)O)CC1 (stereo not given)	inactive
Cc1ccc(C(=O)Nc2cccc(C(F)(F)F)c2)cc1Nc1nc(-c2cccnc2)nc2c1cnn2C	13.2 µM (active)
O=C(O)CCC1CCC(c2cc(F)ccc2F)(S(=O)(=O)c2ccc(Cl)cc2)CC1 (stereo not given)	inactive
CC(C)(C)OC(=O)N[C@H]1CCCCCC=C[C@@H]2C[C@@]2(C(=O)NS(=O)(=O)C2CC2)NC(=O)[C@@H]2C[C@@H](OC(=O)N3Cc4cccc(F)c4C3)CN2C1=O	inactive
O=c1cc(CN2CCOCC2)occ1OCCCCCSc1ccnc2cc(C(F)(F)F)ccc12	16.6 µM (active)
NC(CO)(CO)CCc1ccc(Sc2cccc(OCc3ccccc3)c2)cc1Cl	18.7 µM (active)
C[C@]12CC[C@@H]3c4ccc(O)cc4CC[C@H]3[C@H]1C[C@@H](O)[C@H]2O	0.0418 µM (active)
CCCCCN(C)CCC(O)(P(=O)(O)O)P(=O)(O)O	inactive
Cc1ccc(C(C)(O)c2nc3ccccc3s2)c(C)c1 (stereo not given)	inactive
Cc1ccc(F)c(NC(=O)Nc2ccc(-c3cccc4[nH]nc(N)c34)cc2)c1	23.5 µM (active)
CC1(C)CCC(CN2CCN(c3ccc(C(=O)NS(=O)(=O)c4ccc(NCC5CCOCC5)c([N+](=O)[O-])c4)c(Oc4cnc5[nH]ccc5c4)c3)CC2)=C(c2ccc(Cl)cc2)C1	18.7 µM (active)
O=C(O)[C@H]1O[C@H](Oc2cc3oc(-c4ccccc4)cc(=O)c3c(O)c2O)[C@H](O)[C@@H](O)[C@H]1O	20.9 µM (active)
O=C(CCc1ccc(O)cc1)c1c(O)cc(O)cc1O[C@@H]1O[C@H](CO)[C@H](O)[C@H](O)[C@H]1O	inactive
O=C(O)C(O)Cc1ccc(O)c(O)c1 (stereo not given)	20.9 µM (active)
CCS(=O)(=O)N1CC(CC#N)(n2cc(-c3ncnc4[nH]ccc34)cn2)C1	16.6 µM (active)
COc1cc(Nc2ncc(F)c(Nc3ccc4c(n3)NC(=O)C(C)(C)O4)n2)cc(OC)c1OC	9.35 µM (active)
CC1(C)O[C@H]2C[C@@H]3[C@H]4CCC5=CC(=O)C=C[C@]5(C)[C@@]4(F)[C@@H](O)C[C@]3(C)[C@]2(C(=O)CO)O1	inactive
Cc1[nH]c(C=C2C(=O)Nc3ccc(S(=O)(=O)Cc4c(Cl)cccc4Cl)cc32)c(C)c1C(=O)N1CCC[C@H]1CN1CCCC1	23.5 µM (active)
CC1(C)CCC2=C(O1)c1ccccc1C(=O)C2=O	18.7 µM (active)

SMILES	Potency
O=C1C(Cl)=C(NCCN2CCOCC2)C(=O)c2ncccc21	6.62 µM (active)
CO[C@H]1C[C@@H]2CC[C@@H](C)[C@@](O)(O2)C(=O)C(=O)N2CCCC[C@@H]2C(=O)O[C@H]([C@@H](C)C[C@@H]2CC[C@H](O)[C@H](OC)C2)CC(=O)[C@H](C)C=C(C)[C@@H](O)[C@@H](OC)C(=O)[C@H](C)C[C@H](C)C=CC=CC=C1C	inactive
c1ccc2c(Cc3c[nH]c4ccccc34)c[nH]c2c1	4.69 µM (active)
CN(C)c1cc(NC(=O)CNC(C)(C)C)c(O)c2c1C[C@@H]1C[C@H]3[C@H](N(C)C)C(=O)C(C(N)=O)=C(O)[C@@]3(O)C(=O)C1=C2O	inactive
C=C1C(=O)[C@@]23C(CC[C@@H]1[C@H]2O)[C@@]12CO[C@]3(O)[C@@H](O)[C@@H]1C(C)(C)CC[C@@H]2O (stereo not given in full)	2.64 µM (active)
OC[C@H]1O[C@@H](n2cnc3c2NC=NC[C@@H]3O)C[C@H]1O	inactive
Oc1ccc(C2=Cc3ccc(O)cc3OC2)cc1	8.33 µM (active)
CC(C)(C)c1cc(C(=O)O)c(NC(=O)Nc2ccc3[nH]ncc3c2)s1	inactive
CCCCCNC(=O)N1CCC(CN(Cc2ccc(Cl)cc2)Cc2ccc([N+](=O)[O-])s2)C1 (stereo not given)	23.5 µM (active)
CO[C@H]1C=CO[C@@]2(C)Oc3c(C)c(O)c4c(O)c(c5c(c4c3C2=O)NC2(CCN(CC(C)C)CC2)N=5)=NC(=O)C(C)=CC=C[C@H](C)[C@H](O)[C@@H](C)[C@@H](O)[C@@H](C)[C@H](OC(C)=O)[C@H]1C	inactive
O=c1c(-c2ccc(O)cc2)coc2cc(O[C@@H]3O[C@H](CO)[C@H](O)[C@H](O)[C@H]3O)ccc12	inactive
CC(C)(C)C(=O)Oc1ccc2c(c1)nc(NC(=O)c1cccc([N+](=O)[O-])c1)n2CCCO	inactive
COCCOC(=O)C1=C(C)NC2=C(C(=O)CC(c3ccccc3OC)C2)C1c1cccc(O)c1 (stereo not given)	8.33 µM (active)
Cc1c(O)cccc1C(=O)N[C@@H](CSc1ccccc1)[C@H](O)CN1C[C@H]2CCCC[C@@H]2C[C@@H]1C(=O)NC(C)(C)C	29.6 µM (active)
CC(C)C(=O)Nc1ncc(-c2cc(C(F)F)nn2-c2c(Cl)cccc2Cl)s1	18.7 µM (active)
CC[C@@]1(O)C[C@H](O[C@H]2C[C@H](N(C)C)[C@H](O[C@H]3C[C@H](O)[C@H](O[C@H]4CCC(=O)[C@H](C)O4)[C@H](C)O3)[C@H](C)O2)c2c(cc3c(c2O)C(=O)c2c(O)cccc2C3=O)[C@@H]1C(=O)OC	0.743 µM (active)
COc1ccc(Cc2ccc(NC(N)=O)cc2)cc1-c1cccc(Cl)c1	inactive
NS(=O)(=O)c1ccc(NC2=CC(=O)c3ccccc3C2=O)cc1	3.72 µM (active)
O=C(OCC#CCSc1nnc(-c2cccc3ccccc23)o1)c1cc2ccccc2s1	inactive
CC[C@H]1OC(=O)[C@H](C)[C@@H](O[C@H]2C[C@@](C)(OC)[C@@H](O)[C@H](C)O2)[C@H](C)[C@@H](O[C@@H]2O[C@H](C)C[C@H](N(C)C)[C@@H]2O)[C@](C)(O)C[C@@H](C)CN(C)[C@H](C)[C@@H](O)[C@]1(C)O	inactive
